Screening results from PubChem.
RORgamma inh: blocks mouse ROR gamma transcriptional activity | P51450 | Drosophila S2 Gal4-RORgamma UAS-luciferase reporter, 20 h | Potency, µM (series often up to 53.6 µM), inactives show top-dose activity change, negative = inhibition, most hits filed as inhibitors | 5.4% of 310,000 active | AID 2551; note: nearly all actives have a fitted effect of over 60% in size
Target sequence (P51450 whole entry, looked up, the tested form may be a part): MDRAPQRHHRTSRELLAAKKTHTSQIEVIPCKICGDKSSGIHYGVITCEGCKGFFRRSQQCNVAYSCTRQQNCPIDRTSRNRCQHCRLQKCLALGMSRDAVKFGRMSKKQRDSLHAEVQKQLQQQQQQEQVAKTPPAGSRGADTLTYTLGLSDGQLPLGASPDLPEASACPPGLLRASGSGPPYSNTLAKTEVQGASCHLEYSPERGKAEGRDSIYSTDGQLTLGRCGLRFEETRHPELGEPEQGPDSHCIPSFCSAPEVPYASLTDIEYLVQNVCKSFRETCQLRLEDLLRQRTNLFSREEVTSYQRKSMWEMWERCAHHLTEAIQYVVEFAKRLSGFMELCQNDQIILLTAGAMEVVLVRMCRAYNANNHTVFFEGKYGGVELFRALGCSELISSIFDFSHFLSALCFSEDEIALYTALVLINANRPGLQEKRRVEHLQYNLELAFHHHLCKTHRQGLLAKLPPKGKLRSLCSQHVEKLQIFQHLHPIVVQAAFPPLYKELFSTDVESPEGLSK
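Stable Schneider cell line, Gal4 DNA-binding domain fused to ROR gamma, UAS-luciferase. Cmpd 1 hr RT → CuSO4 700 uM final → 20 hr RT → luciferase reagent 10 min → luminescence.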
ALDH1A1 inh: ALDH1A1 (human) enzyme inhibition; P00352; Purified ALDH1A1, NADH fluorescence, propionaldehyde substrate; Potency, µM (series often up to 75.3 µM), without a hit: at the highest dose activity, negative = inhibition, usual class: inhibitors; 7.3% of 220,000 active; AID 1030; active = well fitted inhibition curve with a large enough effect, not every such curve was filed as active; inconclusive = small, poorly fitted or top-dose-only effect, or another doubt; inactive = no such curve, though single readings can be large or run the other way;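 note: plate controls were no enzyme wells and a reference inhibitor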
PLK1 PBD inh: PLK1 (human) polo-box domain binding inhibition. P53350. Potency, µM, inactives show max response, negative = inhibition, hits mostly inhibitors. AID 720504. Plk1 PBD binding of FITC phosphopeptide, fluorescence polarization. 2.8% of 360,000 active; note: series mostly up to about 57 µM; nearly all actives have a fitted effect of over 65% in size
Sfp inh: inhibitors of Bacillus subtilis Sfp phosphopantetheinyl transferase | 3.5% of 310,000 active | Q9F4F7 | Potency, µM, for the others: largest response in the series, negative = inhibition, actives largely listed as inhibitors | Biochemical Sfp PPTase activity, qHTS;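 note: the enzyme is Sfp with the accession as filed and its product quenches rhodamine fluorescence; 0% = enzyme reaction without inhibitor and -100% = no enzyme wells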
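Sfp 15 nM + cpd, 15 min RT; start w/ rhodamine-CoA 5 uM, BHQ-2-YbbR 12.5 uM (final); 50 mM Hepes pH 7.6, 10 mM MgCl2, 0.01% NP-40, 0.01% BSA; read 525/598 nm at 0 and 30 min.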
Gal4-VP16 FLuc: counter-screen for ROR gamma inhibitors: Gal4-VP16 reporter. Drosophila S2 Gal4-VP16 UAS-luciferase, luminescence, 20 h. Potency, µM (highest dose often 53.6 µM), for inactives: at the top dose activity, negative = inhibition, hits mostly inhibitors. 3.5% of 310,000 active. AID 2546;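 note: Gal4-VP16 expression switched on by copper sulfate through the metallothionein promoter; nearly all actives have a fitted effect of over 50% in size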
Numbers without * were called inactive; ? = inconclusive; / = not tested or not shown; [ ] = remark or other dose. A selection: hits, their analogues and other compounds. The true share with any hit is near 12%. Unless noted, calls come from the whole dose curve; as a rule, active = well fitted curve in the direction sought with a large enough effect; inconclusive = small, poorly fitted or top-dose-only effect, or another doubt; inactive = no such curve, though single readings can be large; an effect the other way counts as inactive or inconclusive. Unless noted, % is set by controls: 0 for no effect and ±100 for the full control effect; potency is the fitted concentration of half-maximal effect.

SMILES	RORgamma inh	ALDH1A1 inh	PLK1 PBD inh	Sfp inh	Gal4-VP16 FLuc
C=CCSc1ncc(C(=O)OCC)c(N)n1	12%	1%	-12%	6%	0%
COC(=O)c1ccc(N2CCN(C(C)=O)CC2)c(NC(=O)COc2ccccc2C)c1	2%	7.9µM*	-1%	13%	-1%
S=c1[nH]nc(-c2ccco2)n1/N=C/c1cccc(Cl)c1	14µM*	/	?	-4%	-16%
Oc1cc(Cc2ccccc2)cnc1CN1CCCCC1	-5%	25µM*	-2%	-12%	8%
CN(C)CCCNc1c2c(nc3ccccc13)CCC2	-2%	/	27µM*	4%	-5%
O=C(O)c1cccc(NC(=S)N/N=C/c2ccccc2OCc2cccc(Br)c2)c1	11µM*	?	?	?	-8%
O=C(O)c1sc(C(=O)O)c(-c2ccccc2)c1-c1ccccc1	/	/	-2%	/	/
NC(=S)N=Nc1c(O)n(Cc2ccc(Br)cc2)c2ccccc12	0.79µM*	3.5µM*	-13%	-14%	0.89µM*
CCc1nc2ccc(C(=O)NCc3ccc(OC)cc3)cn2c1N(CC)CCOC	/	/	-9%	/	/
CC1(CO)COC(c2ccccc2)=N1 (centres undefined)	3%	/	-3%	1%	0%
Cc1ccc(S(=O)(=O)c2nc(Nc3ccccc3)sc2Cl)cc1	-13%	-7%	30µM*	15%	?
Nc1ccc(Br)c2c1C(=O)c1ccccc1C2=O	?	?	-27%	50µM*	-3%
CCOc1ccc2nc(SCC(=O)N(CCOC)c3c(N)n(Cc4ccccc4)c(=O)[nH]c3=O)[nH]c2c1	/	/	-4%	/	/
COc1cc(/C=C(/C#N)C(=O)Nc2ccc(Cl)cc2)ccc1Oc1nc(Cl)ncc1F	-5%	/	?	?	3%
Cc1ccc(C)c(S(=O)(=O)ON2C(=O)c3ccccc3C2=O)c1	?	?	2.7µM*	18µM*	11µM*
O=C(Nc1ccc2nc(-c3ccco3)[nH]c2c1)c1ccco1	-11%	?	-3%	45µM*	-10%
COCCCNC(=O)C(=O)NC1CCCCCC1	-3%	-3%	-23%	13%	-9%
NC(=O)C1CCN(C(=S)NCCc2ccccc2)CC1	-29%	?	-10%	2%	8%
O=S(=O)(c1cccc(S(=O)(=O)N2CCOCC2)c1)N1CCCCCC1	24%	/	1%	4%	2%
COc1ccc(C[C@H]2CN3C(=NC[C@H]3Cc3ccccc3)N2CCNC(=O)CCC2CCCCC2)cc1	-36%	10µM*	-12%	-6%	6%
Cc1ccccc1NS(=O)(=O)c1ccc(Cl)cc1	11%	?	-12%	10%	0%
COC1=Nc2ccccc2/C=C\c2ccccc21	/	/	6%	/	/
O=C(c1cc(C(F)(F)F)cc(C(F)(F)F)c1)N1CCC2(CCCN(Cc3ccccc3)C2)CC1	1%	4%	/	12%	7%
O=C(COC(=O)c1ccccc1Nc1ccccc1)Nc1ccccc1	-29%	?	-7%	-5%	?
c1cnc2nc3c4ccccc4c4ccccc4c3nc2c1	/	/	-7%	/	/
SMILES	RORgamma inh	ALDH1A1 inh	PLK1 PBD inh	Sfp inh	Gal4-VP16 FLuc
COc1ccc(Cl)cc1NC(=S)Nc1cccc(C)c1	11µM*	-8%	-16%	-16%	?
CCC[C@@H]1CC(C(=O)NC(C2O[C@H](SC)C(OP(=O)(O)O)[C@H](O)[C@H]2O)[C@H](C)Cl)N(C)C1 (some centres undefined)	9%	/	/	7%	-2%
Cc1cc(SC#N)cc(C)c1NC(=O)CCl	3.5µM*	?	?	-28%	5µM*
O=C(CCNC(=O)N1CC(=O)Nc2ccccc21)NCc1ccccc1	/	/	4%	/	/
COc1ccc(NC(=O)N2CC[C@@]3(CCCN(C(=O)c4cccn4C)C3)C2)cc1	8%	?	/	18%	-7%
O=C(Cn1cc(C(F)(F)F)ccc1=O)N/N=C/c1ccccc1O	2µM*	/	30µM*	15%	10µM*
Cc1nnc(SCC(=O)Nc2sc3c(c2C#N)CCCCC3)n1N	?	22µM*	?	-17%	?
CSCCC(NC(=O)c1ccco1)C(=O)NC1CCCCCC1 (centres undefined)	/	/	-6%	/	/
Cc1c(O)c(O)cc2c1oc1c3ccccc3oc(=O)c21	7.1µM*	-13%	/	-11%	?
O=C(Cc1ccccc1)NNC(=O)c1ccccc1C(=O)O	3.2µM*	/	-5%	8%	5%
C=CCc1cccc(/C=N/n2cnnc2)c1O	7.1µM*	?	-19%	9%	-12%[0.365 µM]
COc1ccc(O[C@H]2C=C[C@@H](c3ccccc3)O[C@H]2CO/N=C(/C)CCC(=O)OC[C@@H]2O[C@H](C#Cc3ccccc3)C=C[C@@H]2Oc2ccc(C)cc2)cc1	16%[10 µM]	-5%[13.5 µM]	/	5%	2%[10 µM]
CCCCN(C)S(=O)(=O)c1ccc(C(=O)Nc2nnc(-c3ccco3)o2)cc1	0.4µM*	?	-18%	17%	0.71µM*
CCOc1cc(CNc2cccc3[nH]c(C)nc23)ccc1OC	20%	/	-12%	-11%	9%
O=Nc1ccc2oc(=O)ccc2c1	/	0.13µM*	/	/	/
O=C(CNC(=S)N(Cc1ccccc1F)C1CCCCC1)NCC1CCCO1 (centres undefined)	11%	7.1µM*	-5%	4%	-7%
CCCOC(=O)c1cc(-c2ccc(C=O)o2)ccc1Cl	11%	?	-6%	-19%	?
Cc1cccc(N=C2NC(=O)/C(=C/c3cccn3C)S2)c1C	2%	/	-6%	79µM*	-28%
C/C(=N\NC(=S)Nc1cccc(C)c1)c1ccccc1	1.1µM*	-2%	-3%	-2%	7.9µM*
COc1cccc([C@@H]2Oc3ccc(Br)cc3C[C@H]2OC(=O)Nc2ccc(C)c(Br)c2)c1	-2%	-4%	/	-14%	-23%
O=C(NCCO)c1cccc(-c2cnc3cccnn23)c1	/	/	-10%	/	/
COc1cccc(Oc2ccc(C(F)(F)F)cc2NC(=O)CCc2nc3ccccc3c(=O)[nH]2)c1	28%	/	10%	7%	30%
CC1(C(=O)Nc2cccc3cccnc23)CCN1Cc1ccccc1OC(F)F (centres undefined)	/	/	-1%	/	/
CC(=O)c1cccc(NC(=O)CN2C(=O)C(=O)N(Cc3ccco3)C2=O)c1	/	/	-22%	/	/
CCNC(=O)/C(C#N)=C/c1c(N2CCN(c3ccccc3)CC2)nc2c(C)cccn2c1=O	?	/	-21%	16%	-5%
